Screens: PubChem, several laboratories
An excerpt weighted towards active compounds, which were near 5.2% of everything screened.
Vif imaging: blocks HIV Vif function; HEK293T cells, Vif self-association by quenched fluorescence, imaging, 24 h; inhibition, % at 7.49 µM; 340,000 compounds, 0.35% hits; in the data active means inhibition above about 50%, passing the limit was not always enough; inconclusive means no clear call, values can overlap the other calls; inactive means below about 31%
NadD inh: blocks S. aureus nicotinate mononucleotide adenylyltransferase | purified NadD enzyme, colorimetric absorbance read-out | inhibition, % at 20 µM | 360,000 compounds, 0.78% hits; in the data active means inhibition above about 26%
SMARCA2 act: increases SMARCA2 function in MMTV reporter cells | activation, % at 9.1 µM | 370,000 compounds, 1% hits | MG213 cells, MMTV-luciferase reporter, dexamethasone, overnight; in the data active means activation above about 7.8%
SKN-1 inh: blocks SKN-1 activity in C. elegans; inhibition, % at 21.8 µM; C. elegans VP596 Pgst-4::GFP/RFP ratio, acrylamide-induced, 24 h; AID 624304; 360,000 compounds, 0.49% hits;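 active means interference check ratio from 0.5 to 1.5 plus GFP to RFP signal ratio inhibition reaching or exceeding a fixed threshold, cut at about 30% in these data, passing the limit was not always enough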
NR3A LBD binder: modulates the human NR3A ligand-binding domain. NR3A LBD differential scanning fluorimetry, Tm shift; 0% = protein alone, 100% = glycine-bound protein. Tm shift relative to glycine control, % at 25 µM. 340,000 compounds, 2.5% hits. AID 1259313;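 active means melting temperature shift of at least 10% of the positive control shift, at one fixed dose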
esBAF inh: blocks esBAF chromatin remodeling in mouse ES cells | Bmi1-luciferase knock-in reporter, 24 h; 100% = twice the neutral-well signal | reporter increase, % at 12.5 µM | AID 602393 | 350,000 compounds, 2% hits; in the data active means activation above about 40%; inconclusive means no clear call, values can overlap the other calls;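 further: a rise in the Bmi1 reporter signal indicates esBAF inhibition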
Hits are given with their value; - = inactive; ? = inconclusive; . = not tested or not shown.

SMILES	Vif imaging	NadD inh	SMARCA2 act	SKN-1 inh	NR3A LBD binder	esBAF inh
N/C(=N\OC(=O)c1ccc(Cl)cc1Cl)c1ccc(Cl)cc1	-	-	-	-	18	-
COc1ccc(C(=O)NCc2ccc3c(c2)cc(C)n3C)cc1	.	-	-	43.7	-	-
Nc1cc(C(=O)OCC(=O)c2ccc(CC(=O)N3CCOCC3)s2)ccc1Cl	-	-	-	-	-	-
O=C(Nc1ccc2c(c1)[C@H]1C[C@@H](CC(=O)N3CCOCC3)O[C@@H](CO)[C@H]1O2)NC1CCCCC1	.	.	.	.	.	-
CCC(=O)Nc1cccc(-c2cn3ccccc3n2)c1	-	-	-	-	-	.
CCc1ccc(NC(=O)c2noc3c2CCC3)cc1	-	-	-	-	-	72.9
Cc1cc2ncn(CCOc3ccccc3)c2cc1C	-	-	-	-	-	83.1
Cc1ccc(Cn2c(=O)sc3ccccc3c2=O)cc1	-	-	-	-	11	-
O=C(C[C@@H]1C[C@H]2c3cc(NC(=O)CC4CC4)ccc3O[C@H]2[C@H](CO)O1)NCc1ccccn1	.	.	.	.	.	-
Cc1ccc(NC(=O)c2ccc(Cn3cc(Br)cn3)o2)cc1	-	-	-	-	-	-
CCOC(=O)c1ccc(/[N+]([O-])=C/c2ccccc2)cc1	-	-	-	-	-	53
CCCC(=O)Nc1ccc2c(c1)OC[C@@H](C)N(CCc1ccccc1)C[C@@H](C)[C@@H](OC)CN(C)C2=O	.	.	.	.	.	-
CSc1nc(N2CCOCC2)c2c(c1C#N)CC(C)(C)OC2	-	-	-	37	-	.
COc1ccc2nc(SCc3cccc(C)c3)nc(C)c2c1	.	-	8.5	-	-	.
COc1ccc2nc(NS(=O)(=O)c3ccc(NC(C)=O)cc3)sc2c1	-	-	-	-	-	-
COc1ccccc1OCc1cc(-c2ccccc2)no1	-	-	-	-	-	.
Nc1nc(O)c(Sc2ccccc2[N+](=O)[O-])c(=O)[nH]1	-	-	-	-	17	-
C[C@@H]1CN([C@H](C)CO)C(=O)c2cc(NC(=O)CCC(F)(F)F)ccc2O[C@H]1CN(C)C	.	.	.	.	.	-
N#CC1=C(SCC(N)=O)NC2=C(C(=O)c3ccccc32)C1c1ccc(Cl)cc1 (stereo not given)	-	-	-	-	18	.
O=S(=O)(Nc1cc2nc3ccccc3nc2n1Cc1ccccc1)c1ccc(Cl)cc1	.	-	-	-	12	.
C#CCOCCOCCOCCNc1nc(N2CCOCC2)nc(N2CCN(C(=O)CCCCCCCCCCNC(=O)[C@H](CO)n3cc(CCCCCN)nn3)CC2)n1	-	-	-	-	-	-
C[C@@H]1CN([C@@H](C)CO)C(=O)c2cc(NS(=O)(=O)c3cn(C)cn3)ccc2O[C@H]1CN(C)CC1CC1	.	.	.	.	.	-
CN(Cc1cccs1)c1ncnc2sccc12	-	-	-	-	-	.
O=C(O)c1cc2nc3c(c(C(F)(F)F)n2n1)CCc1ccccc1-3	-	-	-	-	11	-
CCOc1ccc(N2C(=O)CC(N3CCc4ccccc43)C2=O)cc1 (stereo not given)	81	-	-	-	-	-
SMILES	Vif imaging	NadD inh	SMARCA2 act	SKN-1 inh	NR3A LBD binder	esBAF inh
Cc1cn2c(N)c(/C=C3\C=Nc4ccccc43)c(=O)nc2s1	-	-	-	-	15.8	.
COCC(=O)OCC(=O)N1N=C(c2ccc(Cl)cc2)CC1c1ccco1 (stereo not given)	-	-	-	-	-	.
COc1ccc(C2=NOC(C(=O)N3CCCCCC3)C2)cc1OC (stereo not given)	-	-	.	-	-	-
CC(=O)NC(CSC(CC(=O)c1ccco1)c1ccc(C)cc1)C(=O)O (stereo not given)	-	-	-	-	-	42.7
CCN(CC)C(=O)c1sc(NC(=O)Cc2ccc(OC)cc2)c(C#N)c1C	-	-	-	45	-	-
COc1ccc2oc(=O)c(C(=O)Nc3ccccc3C)cc2c1	-	-	-	-	-	-
CCCC(=O)Nc1ccc2c(c1)OC[C@H](C)N(Cc1ccccc1)C[C@H](C)[C@H](OC)CN(C)C2=O	.	.	.	.	.	-
O=C(Nc1ccc2c(c1)OCO2)N[C@H]1C=C[C@@H](CC(=O)N2CCN(c3ccccc3)CC2)O[C@H]1CO	.	.	.	.	.	-
Cc1c(C(=O)NC2CCOC2)oc2c(F)cccc12 (stereo not given)	-	-	-	-	-	70
CCCC#Cc1cnc2c(c1)C(=O)N([C@H](C)CO)C[C@H](C)[C@H](CN(C)S(=O)(=O)c1cccc(OC)c1)O2	.	.	.	.	.	-
O=C(NCc1ccc(Cl)cc1)c1ccc(-c2ccc(F)c(F)c2)c2ccoc12	-	-	-	36	.	-
CCOC(=O)CSc1nc2cc3c(cc2cc1C)OCO3	-	-	-	-	-	-
COc1ccc(-c2cn[nH]c2-c2ccc(O)cc2O)cc1	-	-	-	-	-	-
Nc1nnn(-c2ccccc2)c1-c1ccccc1	-	-	-	-	-	-
Cc1ccc(C)c(NC(=S)c2nc3ccccc3s2)c1	-	-	-	-	-	.
O=C(O)COc1ccc(/C=N/NC(=O)c2cn(-c3ccccc3)nc2-c2ccccc2)cc1	-	-	-	-	-	-
CC1CCCN(c2ccc(C(=O)NCc3cccs3)cn2)C1 (stereo not given)	-	-	-	-	-	94
C[C@@H]1CN([C@H](C)CO)C(=O)Cc2cc(NC(=O)CCN3CCOCC3)ccc2O[C@H]1CN(C)C(=O)Nc1ccc2c(c1)OCO2	.	.	.	.	.	-
COc1ccc(C(=O)NC2CCCCCC2)cc1OC1CCN(C(C)=O)CC1	-	-	-	-	-	-
C[C@@H]1CN([C@@H](C)CO)C(=O)Cc2cc(NC(=O)C3CC3)ccc2O[C@H]1CN(C)S(=O)(=O)c1ccc(Cl)cc1	.	.	.	.	.	-
O=C(C[C@@H]1CC[C@@H](NC(=O)Nc2ccc(C(F)(F)F)cc2)[C@H](CO)O1)NCc1cc(F)cc(F)c1	.	.	.	.	.	-
C=C(C)COc1ccc(-c2ncncc2Oc2ccc(OC)cc2)c(O)c1	-	-	-	-	21	.
Cc1noc(C)c1NC(=O)Nc1ccc2c(c1)C(=O)N([C@@H](C)CO)C[C@@H](C)[C@H](CN(C)CC1CCCCC1)O2	.	.	.	.	.	-
N#C/C(=C/c1ccc(OC(=O)c2ccc(Br)s2)cc1)c1nc2ccccc2[nH]1	-	-	-	-	-	83
C=CCc1cccc(/C=N/NC(=O)CNc2cccc3ccccc23)c1O	-	-	-	-	30	.
SMILES	Vif imaging	NadD inh	SMARCA2 act	SKN-1 inh	NR3A LBD binder	esBAF inh
O=C(C[C@@H]1C[C@H]2c3cc(NS(=O)(=O)c4ccc(F)cc4)ccc3O[C@H]2[C@H](CO)O1)NCc1cc(F)ccc1F	.	.	.	.	.	-
C[C@@H]1CN([C@@H](C)CO)S(=O)(=O)c2ccc(-c3ccccc3)cc2O[C@@H]1CN(C)S(C)(=O)=O	.	.	.	.	.	-
COc1ccc(CCNS(=O)(=O)c2cccc(C)c2)cc1OC	-	-	-	-	-	-
COc1cc(Cl)c(C)cc1NC(=O)CSC1=NCCS1	-	-	-	-	20	-
CCCN(C(=O)COC(=O)CNC(=O)c1ccc2ccccc2c1)c1c(N)n(Cc2ccccc2)c(=O)[nH]c1=O	-	-	-	-	21	-
O=C(CNc1ccc(F)cc1)N/N=C/c1c(O)ccc2ccccc12	-	-	-	-	27	.
